This is a sample that favours compounds with a hit; in the whole collection about 2.8% have one here.
KDM5B inhibitor = KDM5B demethylase inhibition | Potency, µM (doses to about 57.7 µM), hits mostly inhibitors | AID 1347165 | Q9UGL1 | KDM5B demethylase, FDH-coupled NADH fluorescence (FDH is formaldehyde dehydrogenase) | 2.6% of 220,000 active; also: potency is read from the fitted curve at half-maximal effect; 0% is about no effect; nearly all actives have a fitted effect of over 70% in size
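Inhibition is measured as reduced NADH fluorescence generation from FDH coupling to formaldehyde release. Truncated KDM5BΔAP at 200 nM final acts on H3K4me3 peptide (12.5 µM in substrate mix) in pH 7.5 HEPES buffer with Tween-20, 30 min, room temperature.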
IP6K1 inhibitor = IP6K1 kinase inhibition; Q92551; activity change, % (series mostly up to about 58 µM); 0.81% of 140,000 active; IP6K1 kinase, ADP-Glo luminescence, 2 h; stronger effect = lower value; in the data active = activity change below about -25%; also: % is scaled to controls: 0 for no effect and ±100 for the full control effect
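ADP-Glo luminescence measures ADP made by human IP6K1 during a 2 h RT reaction with ATP/IP6 (mix at 1.3 mM/130 uM); top library doses 57.5 and 19.1 uM final.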
HEK293 viab = reduces viability of HEK-293 SNCA reporter cells | 0.12% of 150,000 active | HEK-293-SNCA-luc viability, GF-AFC fluorescence, 24 h | Potency, µM (titrated, usually from 57.1 µM), without a hit: top-dose activity change, negative = cytotoxicity, hits mostly cytotoxic | AID 1671193;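 also: potency is read from the fitted curve at half-maximal effect; 0% = DMSO-treated cells and -100% = medium-only wells without cells; nearly all actives have a fitted effect of over 30% in size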
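HEK-293-SNCA-luc cells (1500/well) plated 24 h, then exposed 24 h to a dilution series; GF-AFC added 30 min at 37C, fluorescence 405/540 nm; normalised to medium-only and DMSO wells, Hill fit.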
SNCA expr inhib = inhibitors of alpha-synuclein (SNCA) gene expression. 0.17% of 140,000 active. HEK-293 SNCA-luciferase knock-in, luminescence, 24 h. Potency, µM (series often up to 57.2 µM), without a hit: at the top dose activity change, negative = inhibition, actives largely listed as inhibitors;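 also: potency is read from the fitted curve at half-maximal effect; plate controls were DMSO cells for no effect and cell-free wells for full effect; nearly all actives have a fitted effect of over 45% in size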
An asterisk follows results filed as active; i = inactive; ? = inconclusive; . = no result shown; [ ] = dose if it differs, or a comment. Unless noted, calls follow the shape of the dose curve; as a rule, active = well fitted curve in the direction sought with a large enough effect; inconclusive = small, poorly fitted or top-dose-only effect, or another doubt; inactive = no such curve, though single readings can be large; an effect the other way counts as inactive or inconclusive.

SMILES	KDM5B inhibitor	IP6K1 inhibitor	HEK293 viab	SNCA expr inhib
Cc1oc(-c2ccccc2)nc1CC(=O)N(C)c1ccccc1	i	.	.	.
Cc1cc(=O)cc(C(=O)N2CCC(O)(CN3CCOCC3)C(C)(C)C2)o1 (configuration not stated)	?	9	4%	2%
COc1cccc(CNC(=O)Cn2c(N3CCc4ccccc4C3)nc(C)cc2=O)c1	35µM*	11	-19%	?
Nc1cc(N2CC[C@@H](N3CCN(CCc4ccccc4)CC3)[C@H](O)C2)nc(N)n1	4.5µM*	-6	-8%	19%
CC1(C(=O)NC2CCC2)CN(Cc2ccccc2)Cc2ccc(N3CCOCC3)nc21 (configuration not stated)	35µM*	-5	?	-9%[87.6 µM]
COCCNC(=O)[C@@H]1C[C@H](Oc2cccnc2)CN1C(=O)c1cc2ccccc2[nH]1	.	20	4%	37%
O=C(c1nc(-c2cccnc2)c2cnccn12)N1CCOCC1	i	4	7%[87.6 µM]	20%[87.6 µM]
Cc1cc(C)c(NC(=O)CNC(=O)COC(=O)Cc2n[nH]c(=O)c3ccccc23)c(C)c1	i	.	.	.
COCCCNc1nc2c(S(=O)(=O)c3ccc(C)c(C)c3)nnn2c2ccccc12	79µM*	20	10%	9%
O=C(Nc1ccc(Cl)cc1)c1nc2c(o1)CCN(Cc1nccs1)CC2	i	10	-8%[87.6 µM]	10%[87.6 µM]
C[S+](=O)([O-])N1Cc2ccccc2CC2(CCCN(CC3CCCCC3)C2)C1 (configuration not stated)	i	-9	1%	-8%
CC(C(=O)Nc1sc2c(c1C#N)CCCCC2)n1cnc2c1c(=O)n(C)c(=O)n2C (configuration not stated)	i	.	.	.
O=C(c1cncs1)N1CCc2c(cc(-c3cccc(F)c3)c(=O)n2CCN2CCCCC2)C1	28µM*	16	5%	38%
COc1nccnc1NC1CCN(C(=O)COc2ccc(C)cc2)CC1	28µM*	2	-5%	-16%
COC(=O)CNC(=O)c1nc(-c2ccccc2OC)c2ccccn12	89µM*	13	3%	63%
CCN(C(=O)CCC(=O)N1CCc2nc3cc(-c4ccc(OC)cc4)[nH]n3c(=O)c2C1)c1ccccc1	7.1µM*	0	-1%	?
COc1ccc(Cl)cc1NC(=O)C1CCCN1C(=O)C12CC3CC(CC(C3)C1)C2 (configuration not stated)	i	.	.	.
O=C1CSC(c2cccc(C(F)(F)F)c2)N1c1cccc(Cl)c1 (configuration not stated)	i	.	.	.
COc1ccc(N2C(=O)C3(CCCCC3)C2C(=O)NCCN2CCc3ccccc3C2)cc1 (configuration not stated)	25µM*	-13	-15%	4%
CC(NCc1cccs1)C1CC1 (configuration not stated)	i	.	.	.
COc1ccc2nc([C@H]3CCN(C(C)C)C3)[nH]c2c1	32µM*	-12	-5%[87.6 µM]	6%[87.6 µM]
Cc1ccccc1C(=O)N1CCCN(CCn2nc3n(c2=O)CCCC3)CC1	.	12	.	.
COc1cc(NC(=O)c2cc3c(N4CCSCC4)nc(C)cn3n2)c(OC)cc1Cl	?	5	4%	-17%
COc1ccc(-c2cc3nc4c(c(=O)n3[nH]2)CN(C(=O)CCc2ccccc2)CC4)cc1	5.6µM*	0	3%	-24%
CN(C)c1ccc(C(=O)N2CCN(c3nnc4ccccn34)CC2)cc1	18µM*	-8	1%	-11%
SMILES	KDM5B inhibitor	IP6K1 inhibitor	HEK293 viab	SNCA expr inhib
CC(=O)N1C[C@@H]2CCCN3CCC[C@@H]([C@H]23)[C@H]1CCCC(=O)NCCN1CCCCC1	22µM*	-7	17%	-8%
COc1ccc(-c2ccc3nnc(CNC(=O)c4cccc(OC(F)(F)F)c4)n3n2)cc1	?	15	-5%	2%
Cn1cc(-c2cnc3[nH]cc(CC(=O)Nc4cccc(F)c4)c3c2)cn1	28µM*	-16	-21%[87.6 µM]	-8%[87.6 µM]
O=C(NCCc1cccc(F)c1)C1CC(=O)N(c2n[nH]c3ccccc23)C1 (configuration not stated)	22µM*	4	8%	8%
Cc1ccc(Nc2ncncc2-c2nc(-c3ccccc3)no2)c(C)c1	i	3	3%	-17%
CCC(=O)N1CCc2cc(Br)cc(S(=O)(=O)NCCCN(CC)Cc3ccccc3)c21	i	.	.	.
O=C(Nc1ncc(Cc2cccc(Cl)c2)s1)C1CCCCC1	i	.	.	.
Cc1nnc(-c2cc(N3CCN(c4ccccn4)CC3)ccn2)n1-c1ccccc1	i	-8	5%[87.6 µM]	-22%[87.6 µM]
COc1ccc(-c2ccnc(N[C@H]3CO[C@H]4[C@@H]3OC[C@@H]4NS(=O)(=O)c3ccc(NC(C)=O)cc3)n2)cc1	?	-18	-10%	-17%

Screening data: PubChem, National Center for Advancing Translational Sciences (NCATS)
